From PubChem
E coli growth-1 – E. coli growth inhibition | Escherichia coli growth, OD600, 23 h; active compounds read low | OD600 absorbance (test concentration not listed) | hit rate 0.21% among 330,000;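 active = OD600 absorbance below the run mean of sample wells minus 3.6 SD, in any replicate, cut at about 0.56 in these data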
PfHsp90 set2 – reduces growth (ATP signal) of yeast expressing P. falciparum Hsp90; S. cerevisiae expressing PfHsp90, BacTiter-Glo ATP, 48 h; yeast lacking PDR1 and PDR3 efflux regulators; inhibition, % at 9.4 µM; hit rate 0.32% among 310,000; AID 504621;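 active = every replicate shows inhibition above about 80%, whatever the replicate mean, limit read from the data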;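 also: 0% = DMSO neutral controls and 100% = 20 µM radicicol positive controls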
Tat transport – E. coli Tat transport inhibition; hit rate 0.036% among 340,000; AID 488895; inhibition, % at 10 µM; E. coli MC4100 TorA-mCherry Tat export, fluorescence;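 active = mean replicate inhibition at least 50% and at least half of replicates individually reaching 50%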;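 also: exported cargo escapes ClpAP degradation while cytoplasmic cargo is degraded and loses fluorescence; 0% = median of neutral control wells and 100% = median of NaSCN control wells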
phage Ecoli inh – E. coli growth loss with phage present; growth absorbance; inhibition, % at 11.9 µM; hit rate 0.26% among 360,000; AID 651602; in the data active = inhibition above about 11%
E coli growth-2 – reduces bacterial viability in AddAB counter-screen; AID 449728; E. coli V3065 growth, OD600 absorbance, 18 h; hit rate 0.27% among 330,000; inhibition, % at 11.9 µM;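 active = inhibition above the campaign's mean inhibition across all tested compounds plus 3 SD, cut at about 9.9% in these data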;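 also: uninfected addAB+ strain grown without phage in ampicillin broth; 0% = DMSO wells and 100% = ciprofloxacin 0.95 µg/ml wells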
AddAB inh – less growth of phage-infected E. coli with AddAB | AID 435030 | hit rate 0.29% among 330,000 | inhibition, % at 11.9 µM | E. coli expressing H. pylori AddAB, absorbance growth; in the data active = inhibition above about 12%;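 also: 0% = vehicle wells of infected cells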
The depositor's hits bear a star; nt = not tested or not shown. A selection: hits, their analogues and other compounds. The true share with any hit is near 0.69%.

SMILES	E coli growth-1	PfHsp90 set2	Tat transport	phage Ecoli inh	E coli growth-2	AddAB inh
O=C(c1ccccc1)c1ccccc1N1C(=O)C=CC1=O	0.61	107*	2	1	-1	2
O=C(Nc1ccccc1)Nc1ccc(Cl)c([N+](=O)[O-])c1	0.48*	1	-4	3	6	7
COc1ccc(C(N)=NOC(=O)c2ccc(C)c([N+](=O)[O-])c2)cc1	0.66	nt	nt	nt	nt	nt
CCCCCCn1cc(C(=O)O)c(=O)c2cc(F)c(N3CCN(C)CC3)cc21	0.63	-1	8	nt	0	1
COc1ccc2cc(C(c3nnnn3C3CCCC3)N3CCCCCC3)c3nnnn3c2c1 (configuration not stated)	0.78	13	-4	2	12*	9
Cc1ccc2c(c1C)-c1c(ccc(C)c1C)C(=O)C2=O	nt	103*	-10	2	nt	nt
O=C(/C=C/c1cccc([N+](=O)[O-])c1)c1cccs1	0.68	93*	-10	2	1	3
CCCCCCCCCCCCCCCC[N+](C)(C)CCN(Cc1ccc(OC)cc1)c1ncccn1	nt	106*	54*	nt	6	1
Cc1cc(C)n(CC(=O)NC2C(=O)N3C(C(=O)O)=C(CSc4nnc(C)s4)CSC23)n1 (configuration not stated)	0.19*	-2	22	5	1	2
CCOC(=O)c1c(N2C(=O)C=CC2=O)sc(C)c1C	0.6	154*	8	nt	-3	-2
COC(=O)C(=O)/C=C(/O)c1ccc(C)cc1	0.69	nt	nt	nt	nt	nt
COc1ccc(CNC(=O)C(C)OC(=O)CON=C(C)c2ccc3c(c2)OCO3)cc1 (configuration not stated)	0.67	nt	nt	nt	nt	nt
O=C1c2ccccc2NC(c2cccc(F)c2)N1Cc1ccccc1 (configuration not stated)	0.62	-10	-4	1	-1	1
O=C1CN(N=Cc2ccc([N+](=O)[O-])o2)C(=O)N1	0.46*	nt	nt	nt	nt	nt
Cc1cc(=O)[nH]c(NN=Cc2ccccn2)n1	0.53	nt	nt	nt	nt	nt
CC(C)c1ccc2c(c1)CCC1C(C)(CN)CCCC21C (configuration not stated)	0.48*	-25	-8	9	-1	4
Oc1c(Cl)cc(CN2CCOCC2)c2cccnc12	0.52*	nt	5	4	8	8
CC(=O)c1ccc2noc(-c3ccccc3)c2c1	0.67	5	-17	3	0	-2
C=CCC(CC(=O)NC(CO)Cc1ccccc1)C(=O)NC(COC(=O)C(CC=C)CC(=O)OC(C)(C)C)Cc1ccccc1 (configuration not stated)	0.75	nt	nt	nt	nt	nt
Cc1cc(C)c(S(=O)(=O)NCC23C=CC(O2)C2C(=O)N(c4ccccc4)C(=O)C23)c(C)c1 (configuration not stated)	0.7	104*	0	3	1	-1
COC(=O)[C@]12C(=O)NCC(CN1c1ccc(C(F)(F)F)cc1)N2C	0.71	nt	nt	nt	nt	nt
O=C(Nc1ccccc1)Nc1cccc(Cl)c1	0.5*	-1	-4	10	5	5
CCN(CC)c1ccc(C(=C2C=CC(=[N+](CC)CC)C=C2)c2ccc(N(CC)CC)cc2)cc1	0.89	136*	51*	-1	nt	nt
NC(N)=NN=Cc1ccc(OCc2ccccc2)c(OCc2ccccc2)c1	0.069*	nt	nt	nt	nt	nt
Cc1[nH]n(-c2ccccc2)c(=O)c1C(C[N+](=O)[O-])c1ccc(Br)cc1 (configuration not stated)	0.67	122*	-46	0	-3	1
SMILES	E coli growth-1	PfHsp90 set2	Tat transport	phage Ecoli inh	E coli growth-2	AddAB inh
COc1ccc(CNC(=O)c2cc(=O)c3cc(C)c(C)cc3o2)cc1	0.7	12	1	-2	-3	0
CCCCNC(=O)N(O)C1N(N=Cc2ccco2)C(=S)SC1(C)C (configuration not stated)	0.73	nt	nt	nt	nt	nt
Cc1c(C)c2cccnc2c2ncccc12	0.25*	124*	1	nt	47*	47*
Cc1ccc(N=Nc2ccc(O)cc2)c(Br)c1	0.6	116*	-15	2	0	1
CCn1c(CNc2ccc(Cl)cc2)nnc1SCc1ccc(C)cc1	0.69	81*	2	-1	-1	0
Cc1cc(-c2ccccc2)n(-c2cc(NN=Cc3ccccc3O)ncn2)n1	0.71	nt	nt	nt	nt	nt
COc1ccc(C=Nn2c(C)nnc2C)c(OC)c1	0.76	nt	nt	nt	nt	nt
O=C(O)C(=Cc1cccc([N+](=O)[O-])c1)c1ccccc1	nt	nt	nt	1	nt	nt
Cc1sc2ncnc(N/N=C/c3ccccc3O)c2c1C	nt	101*	-3	7	3	8
O=c1nc(C=Cc2cccn2-c2ccc([N+](=O)[O-])cc2)cc(C(F)(F)F)[nH]1	0.73	nt	nt	nt	nt	nt
O=C(CNS(=O)(=O)c1ccc(Br)s1)NCc1ccccc1	0.54*	3	-5	0	0	2
CCCOc1ccccc1C=NNc1ccnc(=O)[nH]1	0.51	nt	nt	nt	nt	nt
O=C1/C(=C\c2ccc(Cl)c(Cl)c2)CN(C(=O)CCN2CCOCC2)C/C1=C/c1ccc(Cl)c(Cl)c1	nt	107*	14	1	nt	nt
CC(=NNC(=O)CN1CCCCC1)c1ccccc1O	0.65	nt	nt	nt	nt	nt
O=[N+]([O-])c1nn(-c2ccccc2)n(O)c1=NC1CCN(Cc2ccccc2)CC1	0.59	-37	4	5	10*	8
CNC(=S)NN=Cc1cc(C)n(-c2ccc(Cl)c(Cl)c2)c1C	0.69	nt	nt	nt	nt	nt
CC(=O)Nc1ccc(NC(=O)Nc2cccc(Cl)c2)cc1	0.67	11	-5	-1	-1	0
CCCCOc1ccc(C(=O)NNC(=S)NC(=O)CC)cc1	0.56	106*	1	nt	-5	-7
CCN(CC)S(=O)(=O)c1cccc(NC(=O)CC2CCCC2)c1	0.7	-17	25	1	1	2
O=C(O)CCC(=NNC(=O)c1ccccc1Br)c1ccccc1	0.69	nt	nt	nt	nt	nt
O=C1C=CC(=O)N1c1ccccc1N1C(=O)C=CC1=O	0.66	nt	-5	2	nt	nt
Cc1ccc(O)c(NC(=S)NC(=O)c2ccc(-c3ccc(Cl)cc3)o2)c1	nt	122*	7	-3	-3	-2
